Assay results from PubChem BioAssay (EPA / NIEHS).
Where “and” joins values, the source holds several entries; their conditions need not be identical. Identical values can stand only once. Inconclusive results are not listed. Calls of active or inactive are those of the source. How the source made its calls, unless noted: active means hit-call score of the fitted dose curve at least 0.9, where 1 is the maximum; inconclusive means response in the unintended direction; inactive means score below 0.9.

Read-out: not listed separately
Assay: CLD_ACTIN_6hr: CellzDirect (CLD) Gene Expression Assay for Baseline Control (Actin) at 6 hours (AID 2283676);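 further: active means increased actin mRNA relative to DMSO vehicle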
Procedure, shortened: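 Primary human hepatocytes dosed with fresh chemical solutions (vehicle 0.2% DMSO), harvested at 6 h. Actin mRNA quantified by quantitative nuclease protection assay with chemiluminescent read-out, as background control relative to DMSO.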

Chain of Cytochrome P450 3A4 (Homo sapiens) (P08684 whole entry, looked up): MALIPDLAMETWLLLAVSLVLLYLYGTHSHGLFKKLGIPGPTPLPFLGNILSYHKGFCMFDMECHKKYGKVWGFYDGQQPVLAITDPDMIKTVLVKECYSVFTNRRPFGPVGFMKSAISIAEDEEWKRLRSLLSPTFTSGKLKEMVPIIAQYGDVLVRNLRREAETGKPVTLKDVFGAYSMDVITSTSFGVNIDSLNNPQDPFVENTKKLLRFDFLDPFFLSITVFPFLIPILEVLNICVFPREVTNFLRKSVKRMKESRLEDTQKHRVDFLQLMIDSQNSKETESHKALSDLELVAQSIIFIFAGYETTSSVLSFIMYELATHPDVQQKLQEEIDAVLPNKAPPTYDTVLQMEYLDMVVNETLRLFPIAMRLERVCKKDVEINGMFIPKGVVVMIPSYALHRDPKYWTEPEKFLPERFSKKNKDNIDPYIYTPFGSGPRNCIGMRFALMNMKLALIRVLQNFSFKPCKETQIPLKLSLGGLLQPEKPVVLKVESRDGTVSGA
Chain of Cytochrome P450 2C19 (Homo sapiens) (P33261 whole entry, looked up): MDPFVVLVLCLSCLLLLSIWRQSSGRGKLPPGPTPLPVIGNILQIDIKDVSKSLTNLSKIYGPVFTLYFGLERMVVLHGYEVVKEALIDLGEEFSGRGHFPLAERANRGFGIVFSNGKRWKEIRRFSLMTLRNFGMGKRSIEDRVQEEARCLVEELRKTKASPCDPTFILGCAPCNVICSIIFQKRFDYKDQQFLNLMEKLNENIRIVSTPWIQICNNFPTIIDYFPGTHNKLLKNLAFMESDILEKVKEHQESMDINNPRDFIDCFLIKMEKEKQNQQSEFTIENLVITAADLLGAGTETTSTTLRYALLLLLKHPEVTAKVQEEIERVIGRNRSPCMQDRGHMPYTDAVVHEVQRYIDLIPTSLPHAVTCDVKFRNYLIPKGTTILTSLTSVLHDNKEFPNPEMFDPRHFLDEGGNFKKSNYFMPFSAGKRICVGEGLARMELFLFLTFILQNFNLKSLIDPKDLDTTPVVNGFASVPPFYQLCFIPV

Structure (SMILES) | outcome
ClC1C(Cl)C(Cl)C(Cl)C(Cl)C1Cl (centres undefined) | inactive
Clc1ccccc1-c1nnc(-c2ccccc2Cl)nn1 | inactive
O=C(O)COc1ccc(Cl)cc1Cl | inactive
O=S(=O)(O)C(F)(F)C(F)(F)C(F)(F)C(F)(F)C(F)(F)C(F)(F)C(F)(F)C(F)(F)F | inactive
CCN(CC)C(=O)SCc1ccc(Cl)cc1 | inactive
[2H]C1([2H])[n+]2ccccc2-c2cccc[n+]2C1([2H])[2H] | inactive
OCCOc1ccccc1 | inactive
CCOCN(C(=O)CCl)c1c(C)cccc1CC | inactive
COC(=O)c1ccccc1CS(=O)(=O)NC(=O)Nc1nc(OC)cc(OC)n1 | inactive
CNC(=O)Oc1cccc(N=CN(C)C)c1 | inactive
C#CCN1C(=O)COc2cc(F)c(N3C(=O)C4=C(CCCC4)C3=O)cc21 | inactive
Oc1ccc(Cl)cc1Cc1ccccc1 | inactive
CC(C)(C)C(O)C(Oc1ccc(Cl)cc1)n1cncn1 (centres undefined) | inactive
O=S1OCC2C(CO1)C1(Cl)C(Cl)=C(Cl)C2(Cl)C1(Cl)Cl (centres undefined) | inactive
CCC(C)(C)C(=O)OC1=C(c2ccc(Cl)cc2Cl)C(=O)OC12CCCCC2 | inactive
CCOC1Oc2ccc(OS(C)(=O)=O)cc2C1(C)C (centres undefined) | inactive
CNC(=O)Oc1ccccc1OC(C)C | inactive
CNC(=O)CSP(=S)(OC)OC | inactive
CC1(c2ccc(Oc3ccccc3)cc2)OC(=O)N(Nc2ccccc2)C1=O (centres undefined) | inactive
CCCN(CCOc1c(Cl)cc(Cl)cc1Cl)C(=O)n1ccnc1 | inactive
N#CN | inactive
Cc1cc(C)nc(NC(=O)NS(=O)(=O)c2ccccc2C(=O)OC2COC2)n1 | inactive
O=C(O)C(F)(F)C(F)(F)C(F)(F)C(F)(F)C(F)(F)C(F)(F)C(F)(F)F | inactive
O=C(NC(=O)c1c(F)cccc1F)Nc1ccc(OC(F)(F)C(F)OC(F)(F)F)c(Cl)c1 (centres undefined) | inactive
CC(C)(C)C(O)/C(=C\c1ccc(Cl)cc1Cl)n1cncn1 (centres undefined) | inactive
COC(=O)c1ccccc1S(=O)(=O)NC(=O)Nc1nc(C)nc(OC)n1 | inactive

Read-out: Cytochrome P450 2B6 (Homo sapiens) (UniProt P20813)
Assay: CLD_CYP2B6_6hr: CellzDirect (CLD) Gene Expression Assay for xenobiotic metabolism (CYP2B6) at 6 hours (AID 2283677);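 further: actives raise CYP2B6 transcript above DMSO baseline so AC50 marks an inducer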
Procedure, shortened: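 Primary human hepatocytes dosed with chemicals at multiple concentrations, vehicle 0.2% DMSO; CYP2B6 mRNA induction measured 6 h after dosing by quantitative nuclease protection assay with chemiluminescence, gain of signal fitted relative to DMSO.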

Structure (SMILES) | AC50 | outcome
CCN(CC)C(=O)SCc1ccc(Cl)cc1 | 1840 nM (active) | –
C#CCN1C(=O)COc2cc(F)c(N3C(=O)C4=C(CCCC4)C3=O)cc21 | 301 nM (active) | –
CCC(C)(C)C(=O)OC1=C(c2ccc(Cl)cc2Cl)C(=O)OC12CCCCC2 | – | inactive
COC(=O)c1ccccc1S(=O)(=O)NC(=O)Nc1nc(C)nc(OC)n1 | – | inactive

Read-out: Cytochrome P450 2C19 (Homo sapiens) (UniProt P33261)
Assay: CLD_CYP2C19_6hr: CellzDirect (CLD) Gene Expression Assay for xenobiotic metabolism (CYP2C19) at 6 hours (AID 2283678)
Procedure, shortened: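 Primary human hepatocytes from two donor preparations were dosed daily, with 0.2% DMSO as vehicle, and harvested 6 h after dosing. CYP2C19 mRNA induction was measured by qNPA chemiluminescence and fitted as gain of signal against DMSO.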

Structure (SMILES) | outcome
Clc1ccccc1-c1nnc(-c2ccccc2Cl)nn1 | inactive
O=C(O)COc1ccc(Cl)cc1Cl | inactive
O=S(=O)(O)C(F)(F)C(F)(F)C(F)(F)C(F)(F)C(F)(F)C(F)(F)C(F)(F)C(F)(F)F | inactive
CCN(CC)C(=O)SCc1ccc(Cl)cc1 | inactive
[2H]C1([2H])[n+]2ccccc2-c2cccc[n+]2C1([2H])[2H] | inactive
OCCOc1ccccc1 | inactive
CCOCN(C(=O)CCl)c1c(C)cccc1CC | inactive
COC(=O)c1ccccc1CS(=O)(=O)NC(=O)Nc1nc(OC)cc(OC)n1 | inactive
CNC(=O)Oc1cccc(N=CN(C)C)c1 | inactive
C#CCN1C(=O)COc2cc(F)c(N3C(=O)C4=C(CCCC4)C3=O)cc21 | inactive
Oc1ccc(Cl)cc1Cc1ccccc1 | inactive
CCC(C)(C)C(=O)OC1=C(c2ccc(Cl)cc2Cl)C(=O)OC12CCCCC2 | inactive
CNC(=O)Oc1ccccc1OC(C)C | inactive
CNC(=O)CSP(=S)(OC)OC | inactive
CC1(c2ccc(Oc3ccccc3)cc2)OC(=O)N(Nc2ccccc2)C1=O (centres undefined) | inactive
CCCN(CCOc1c(Cl)cc(Cl)cc1Cl)C(=O)n1ccnc1 | inactive
Cc1cc(C)nc(NC(=O)NS(=O)(=O)c2ccccc2C(=O)OC2COC2)n1 | inactive
O=C(O)C(F)(F)C(F)(F)C(F)(F)C(F)(F)C(F)(F)C(F)(F)C(F)(F)F | inactive
O=C(NC(=O)c1c(F)cccc1F)Nc1ccc(OC(F)(F)C(F)OC(F)(F)F)c(Cl)c1 (centres undefined) | inactive
COC(=O)c1ccccc1S(=O)(=O)NC(=O)Nc1nc(C)nc(OC)n1 | inactive

Tested on: not listed separately
Assay: CCTE_Padilla_ZF_144hpf_TERATOSCORE: (Legacy) CCTE's 144 Hour Post-fertilization zebrafish Assay Teratoscore, Padilla Lab (AID 2283679; active means hit-call score of the fitted dose curve at least 0.9, where 1 is the maximum; inactive means score below 0.9;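 on AC50: zebrafish embryos with chorions exposed by immersion from 6-8 hpf to 5 dpf with daily renewal; teratogenicity score from eye scoring of death hatching and malformations at 144 hpf; higher score means more developmental defects relative to DMSO baseline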)
Procedure, shortened: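 Larvae scored by eye at 144 hpf for death, hatching and malformations after a day in clean Hanks'. Before that, daily-renewed exposure at 80 uM (0.4% DMSO, 26C) from roughly 6-8 hpf through 5 dpf, 4 embryos per chemical.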

Structure (SMILES) | AC50 | outcome
ClC1C(Cl)C(Cl)C(Cl)C(Cl)C1Cl (centres undefined) | 42.6 µM (active) | –
[2H]C1([2H])[n+]2ccccc2-c2cccc[n+]2C1([2H])[2H] | – | inactive
CCOCN(C(=O)CCl)c1c(C)cccc1CC | 15.5 µM (active) | –
CC(C)(C)C(O)C(Oc1ccc(Cl)cc1)n1cncn1 (centres undefined) | 52.6 µM (active) and 46.6 µM (active) and 57.3 µM (active) | –
O=S1OCC2C(CO1)C1(Cl)C(Cl)=C(Cl)C2(Cl)C1(Cl)Cl (centres undefined) | 3.4 µM (active) | –
CCC(C)(C)C(=O)OC1=C(c2ccc(Cl)cc2Cl)C(=O)OC12CCCCC2 | 1.89 µM (active) | –
N#CN | – | inactive

Read-out: Cytochrome P450 3A4 (Homo sapiens) (UniProt P08684)
Assay: CLD_CYP3A4_6hr: CellzDirect (CLD) Gene Expression Assay for xenobiotic metabolism (CYP3A4) at 6 hours (AID 2283680)
Procedure, shortened: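 Primary human hepatocytes (two donor preparations) dosed; CYP3A4 mRNA harvested at 6 h and quantified by qNPA chemiluminescence. Gain of signal fitted against 0.2% DMSO vehicle; cytotoxicity flagged by phase-contrast morphology.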

Structure (SMILES) | outcome | AC50
ClC1C(Cl)C(Cl)C(Cl)C(Cl)C1Cl (centres undefined) | inactive | –
Clc1ccccc1-c1nnc(-c2ccccc2Cl)nn1 | inactive | –
O=C(O)COc1ccc(Cl)cc1Cl | – | 490 nM (active)
CCN(CC)C(=O)SCc1ccc(Cl)cc1 | – | 20000 nM (active)
OCCOc1ccccc1 | inactive | –
CCOCN(C(=O)CCl)c1c(C)cccc1CC | – | 328 nM (active)
CNC(=O)Oc1cccc(N=CN(C)C)c1 | inactive | –
C#CCN1C(=O)COc2cc(F)c(N3C(=O)C4=C(CCCC4)C3=O)cc21 | inactive | –
O=S1OCC2C(CO1)C1(Cl)C(Cl)=C(Cl)C2(Cl)C1(Cl)Cl (centres undefined) | – | 9060 nM (active)
CCC(C)(C)C(=O)OC1=C(c2ccc(Cl)cc2Cl)C(=O)OC12CCCCC2 | inactive | –
CCOC1Oc2ccc(OS(C)(=O)=O)cc2C1(C)C (centres undefined) | inactive | –
CNC(=O)Oc1ccccc1OC(C)C | inactive | –
CNC(=O)CSP(=S)(OC)OC | inactive | –
CCCN(CCOc1c(Cl)cc(Cl)cc1Cl)C(=O)n1ccnc1 | inactive | –
N#CN | inactive | –
Cc1cc(C)nc(NC(=O)NS(=O)(=O)c2ccccc2C(=O)OC2COC2)n1 | inactive | –
CC(C)(C)C(O)/C(=C\c1ccc(Cl)cc1Cl)n1cncn1 (centres undefined) | – | 1890 nM (active)
